# Compound activity from PubChem.
# Anesthetic bind = qHTS Assay for Identification of Novel General Anesthetics. actives 0.074% (n = 350,000). Ferritin light chain (Equus caballus), P02791. apoferritin/1-aminoanthracene competitive binding, fluorescence. Potency, µM (top dose mostly 77.5 µM), inactives show at the top dose activity change, negative = displacement, hits mostly inhibitors; further: potency means the concentration at half of the fitted maximal effect; on the % scale 0 is the no-effect control and ±100 the full control effect; nearly all actives have a fitted effect of over 20% in size
# Target sequence (P02791 2-175 limits assumed): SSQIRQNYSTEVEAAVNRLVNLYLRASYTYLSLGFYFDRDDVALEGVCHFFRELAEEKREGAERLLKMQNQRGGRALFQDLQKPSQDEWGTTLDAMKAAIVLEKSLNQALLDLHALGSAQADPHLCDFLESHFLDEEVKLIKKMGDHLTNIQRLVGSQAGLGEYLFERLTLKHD
#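 Apoferritin-based anesthetic binding model; compound displacement of fluorescent 1-AMA measured as endpoint fluorescence after 10 minutes at room temperature, scaled to free-ligand and complex controls.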
# TDP-43 yeast inh = qHTS of TDP-43 Inhibitors | TDP-43 expressing yeast growth rescue, BacTiter-Glo, 24 h | Potency, µM (titrated, usually from 46.1 µM), for the others: at the top dose growth rescue (activation), usual class: activators | actives 1.8% (n = 410,000) | AID 652104, 2013; further: potency means the concentration at half of the fitted maximal effect; % of control where 0% means no effect; nearly all actives have a fitted effect of over 50% in size
#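 Yeast expressing TDP-43 (pregrown in raffinose, seeded at OD600=0.02 in galactose medium) exposed to compounds 24 hr at 30 deg C. Growth read by BacTiter-Glo luminescence; rescue of toxicity appears as increased signal.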
# CCT chaperon mod = High-Throughput Screening for Modulators of Cytosolic Chaperonin Activity. actives 0.3% (n = 360,000). activity change, % (no concentration beside the values), hits read low. purified chaperonin ATPase assay, HTRF ADP detection, 30 min. AID 651819, 2012; in the data active means activity change below about -30%; further: on the % scale 0 is the no-effect control and ±100 the full control effect
#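 TRiC at 40 or 20 nM final (batch-dependent) in 30 mM Tris pH 7.4, 100 mM KCl, 5 mM MgCl2, 1 mM DTT, with compound at single 76 uM and 10 uM ATP, 30 min at 37 deg C. ADP detected by HTRF Transcreener, 665/615 ratio.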
# aSyn rescue = qHTS of alpha-syn Inhibitors; Yeast expressing alpha-synuclein, growth rescue, BacTiter-Glo, 24 h; Potency, µM (doses to about 46.1 µM), for inactives: at the highest dose growth rescue (activation), hits mostly activators; actives 0.14% (n = 370,000); AID 652106, 2013; further: potency means the concentration at half of the fitted maximal effect; % of control where 0% means no effect; nearly all actives have a fitted effect of over 65% in size
#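 Galactose-induced alpha-syn yeast (OD600=0.02, raffinose-pregrown) + pinned cpd, 24 hr, 30 deg C; growth by BacTiter-Glo luminescence. Growth restoration scores as activation.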
# Mito fusion yeast = qHTS Assay for Small Molecule Inhibitors of Mitochondrial Division or Activators of Mitochondrial Fusion | S. cerevisiae fusion-defective mutant growth rescue, CellTiterGlo 48 h | Potency, µM (series often up to 46.1 µM), inactives show at the highest dose growth rescue (activation), most hits filed as activators | actives 0.23% (n = 320,000) | AID 485298, 2010; further: potency means the concentration at half of the fitted maximal effect; % of control where 0% means no effect; nearly all actives have a fitted effect of over 45% in size
#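 Read-out: ATP-based luminescence (CellTiterGlo, 10 min ambient) reporting growth of fusion-defective ts yeast after 48 hours at 37C on glycerol/ethanol YPEG medium in the presence of compound.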
# Akt phos inh = HTS Assay for Inhibitors of Akt Phophorylation: Primary Screen | actives 0.32% (n = 360,000) | activity change, % for hits at 50 µM | Neuro2A IGF-stimulated pAkt S473 HTRF, 20 min; active compounds read low; in the data active means activity change below about -80%; inconclusive means mostly about -51% to -80%; further: on the % scale 0 is the no-effect control and ±100 the full control effect
#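 Neuro2A cells (4,500/well, DMEM with 0.5% FBS) were treated with compound at a single 50 µM final concentration, stimulated with 6 nM IGF for 20 min at 37 °C, and lysed. Phospho-Akt Ser473 was read by HTRF as 665/615 ratio ×10^4.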
# * hit, by the source's call; i = inactive; ? = inconclusive; / = not tested or not shown; [ ] = remark or other dose. In the library only some 2.5% were active in any assay of this set; here they are far more common. Unless noted, the call rests on the fitted dose curve; in most records, active means well fitted curve in the direction sought with a large enough effect; inconclusive means small, poorly fitted or top-dose-only effect, or another doubt; inactive means no such curve, though single readings can be large; an effect the other way counts as inactive or inconclusive.
SMILES,Anesthetic bind,TDP-43 yeast inh,CCT chaperon mod,aSyn rescue,Mito fusion yeast,Akt phos inh
Cc1cc(N2CCOCC2)nc(NCc2ccccc2)n1,-16.2%,-15.5%,-4.0,1.5%,1.1%,i
Clc1ccccc1-c1nc2ccccc2c2nncn12,-11.4%,39.8µM*,-0.1,-3.5%,1.7%,i
CC(=O)c1ccc(N2CCN(C(=O)c3cc4c(s3)-c3ccccc3OC4)CC2)cc1,2.4%,-7.7%,/,-0.2%,/,/
CC12CCC(O)CC1=CCC1C2CCC2(C)C3=NN=CC3CC12 (centres undefined),/,15.8µM*,-0.9,?,/,i
O=C(NNC(=O)c1ccccc1OCc1ccc(F)cc1)c1ccccc1O,-14.0%,1.5%,-6.5,6.3%,-10.1%,i
CC(Sc1cnc2ccccc2n1)C(=O)O (centres undefined),-13.6%,-4.4%,-1.6,-1.7%,1.1%,i
CC(=O)c1cccc(NC(=O)COC(=O)c2ccccc2OCc2cccc(Br)c2)c1,/,/,/,-11.1%,/,/
COc1ccc(CNC(=O)c2sc(=O)n(Cc3ccccc3OC)c2C)cc1,/,25.1µM*,-1.6,8.7%,/,i
O=C(O)Cc1csc(Nc2cccc(Cl)c2)n1,10µM*,0.0%,2.3,-11.7%,1.5%,i
Cc1c(C(=O)N2CCN(c3ccccc3F)CC2)sc2nc(-c3ccccc3)cn12,-14.2%,14.1µM*,2.0,8.3%,6.5%,i
CC(=O)N1c2ccccc2C(=O)C1N1CCN(c2ccc(F)cc2)CC1 (centres undefined),-17.0%,?,/,/,/,/
COc1ccc(C(=O)Oc2ccc(/C=N/O)cc2)cc1,-12.6%,10µM*,-1.5,/,3.4%,/
COc1ccc(NN=Nc2ccc([N+](=O)[O-])cc2)cc1,?,17.8µM*,3.7,-8.9%,-4.2%,i
Cc1ccc(C(=O)Nc2ccc(S(=O)(=O)O)c3cc(S(=O)(=O)O)cc(S(=O)(=O)O)c23)cc1NC(=O)c1cccc(NC(=O)Nc2cccc(C(=O)Nc3cc(C(=O)Nc4ccc(S(=O)(=O)O)c5cc(S(=O)(=O)O)cc(S(=O)(=O)O)c45)ccc3C)c2)c1,-6.3%,/,/,-8.9%,16.4µM*,/
CN(C)c1ccc(N=Cc2ccnc3ccccc23)cc1,/,/,/,-4.4%,/,/
CC(Oc1ccc(Cl)cc1Cl)C(=O)Nc1ccncc1 (centres undefined),-10.9%,5.8%,2.0,-12.0%,2.8%,i
CCC(CC)C(=O)Nc1cc(-c2cccc(C)c2)nn1-c1ccccc1,-4.6%,12.6µM*,/,/,/,/
CCOC(=O)c1c(C)nc2sc3c(=O)n(-c4ccc(OC)cc4)cnc3c2c1-c1ccc(OC)cc1,-4.8%,12.4%,-1.3,5.1%,0.4%,-110.6%*
Cc1ccc(O)c(C(=O)/C=C/c2ccc3c(c2)OCCCO3)c1,-5.9%,14.1µM*,-4.7,-18.1%,18.3%,i
CCCCOc1ccc(-c2nnc(-c3ccncc3)o2)cc1,-7.7%,20µM*,1.4,-5.5%,-1.9%,i
Oc1ccc(CNc2ccc(C(F)(F)F)cc2Cl)c2cccnc12,/,/,/,/,15.5%,/
CC(=O)Nc1ccc(-c2ccnc3c2CC(C(=O)Nc2ccc(Cl)c(C(F)(F)F)c2)O3)cc1 (centres undefined),/,11.7%,-1.9,0.5%,/,i
CCc1noc(C)c1C(=O)Nc1nc(-c2cccs2)cs1,/,12.6µM*,-4.6,-10.4%,27.5%,i
Oc1ccccc1-c1nc(/C=C/c2ccccc2Cl)nn1-c1ccccc1,8.7%,24.6%,/,-6.1%,/,/
O=C(c1ccc2c(c1)OCCO2)N(Cc1cccnc1)c1nc2c(F)cccc2s1,-1.5%,?,/,/,/,/
SMILES,Anesthetic bind,TDP-43 yeast inh,CCT chaperon mod,aSyn rescue,Mito fusion yeast,Akt phos inh
CC1(C(=O)NC2CCCC2)CCN1C(=O)Cc1ccc(-c2ccccc2)cc1 (centres undefined),/,?,-0.3,?,/,i
Cc1cc(-c2ccc(C)c(S(=O)(=O)NCc3cccc(Br)c3)c2)on1,40.0%,35.5µM*,-1.4,1.7%,32.9%,i
Cn1cccc([N+](=O)[O-])c1=O,/,4.6%,1.6,1.0%,/,i
O=C(CCl)N1c2ccccc2Sc2ccc3ccccc3c21,/,5.01µM*,1.2,18.3%,/,i
C[C@H](NC(c1cccc2nc(O)c(O)nc12)P(=O)(O)O)c1ccc(Br)cc1 (some centres undefined),5.1%,/,/,/,/,/
C=C1C=C(C(F)F)n2ncc(C(=O)NCc3ccc(F)cc3)c2N1,/,/,/,-0.3%,/,/
COc1cccc(CNC(=O)CCc2c(C)nc3c4c(C)cc(C)nc4nn3c2C)c1,-0.7%,-6.8%,/,/,/,/
O=S(=O)(Nc1nc2ccccc2nc1Cl)c1ccc(F)cc1,-6.9%,6.6%,-0.5,-2.8%,1.6%,i
O=C(/C=C/c1ccc(Cl)cc1Cl)Nc1ccncc1,-3.1%,-5.7%,2.8,-1.6%,?,i
CCOC(=O)C(=CNc1ccc(Cl)cn1)C(=O)OCC,2.5%,11.2µM*,-4.5,1.8%,-12.2%,i
O=C(CSc1nc(=O)n2ccccc2n1)N1CCC(Cc2ccccc2)CC1,/,20µM*,-3.4,4.0%,1.2%,i
Cc1cc(NS(=O)(=O)c2ccc(C(C)C)cc2)no1,-2.9%,14.1µM*,0.9,8.1%,2.4%,i
O=[N+]([O-])c1ccc(NN=Cc2ccc(O)cc2O)nc1,/,-20.2%,-2.1,-4.9%,/,i
Cc1noc(C)c1-c1ccc2ncnc(N(C)Cc3ccco3)c2c1,0.6%,/,/,/,/,/
CC(C)c1ccc(Nc2c(-c3ccccn3)nc3ccccn23)cc1,-15.9%,-13.9%,/,/,/,/
Cc1onc(-c2ccccc2)c1-c1ccnc(N)n1,17.4%,9.8%,-3.7,?,-23.3%,i
CC1(C)C(=O)C=CC(=O)C(C)(C)C(=O)C=CC(=O)C(C)(C)C2=CC=C(O2)C(C)(C)C(=O)C=CC1=O,/,15.8µM*,-4.0,8.4%,/,i
CCCOc1ccc(-c2cc(C(F)(F)F)c(C#N)c(SCCC(=O)O)n2)cc1,-1.9%,16.3%,/,/,/,/
Cc1ccc(CSc2nncn3c2cc2sccc23)cc1,-5.1%,18.5%,/,/,/,/
O=C(Nc1ccccc1)c1cccc2c(-c3cccnc3)coc12,/,14.1µM*,1.0,-0.2%,/,i
O=C(CCn1ccc2ccccc21)NC1CCCc2ccccc21 (centres undefined),-18.0%,17.8µM*,0.6,9.0%,9.7%,i
CCOC(=O)Cc1c(-c2cccc(Br)c2)nc2c3ccccc3ccn12,/,22.4µM*,-0.6,8.0%,/,i
c1coc(-c2nnc3sc(C4CCCCC4)nn23)c1,?,17.8µM*,-0.3,-14.7%,7.3%,i
CN(C(=O)Cn1ncc2c1-c1ccccc1OC2)c1ccc(Br)cc1,-2.6%,17.8µM*,/,/,/,/
O=C(Nc1ncnc2c1ncn2[C@@H]1O[C@@H]2COP(=O)(O)O[C@H]2[C@H]1O)c1ccccc1,-4.5%,/,/,/,/,/
